Source: PubChem BioAssay AID2283179 (EPA ToxCast)
Inconclusive results are not listed. Activity calls are given as the source filed them. How the source made its calls: active means hit-call score of the fitted dose curve at least 0.9, where 1 is the maximum; inconclusive means response in the unintended direction; inactive means score below 0.9.

The compounds below were run against human Microtubule Affinity Regulating Kinase 1 (MARK1), MARK1 (gene 4139) (UniProt Q9P0L2) (assay: NVS_ENZ_hMARK1: NovaScreen (NVS) Enzymatic Assay for human Microtubule Affinity Regulating Kinase 1 (MARK1)).
Sequence of human Microtubule Affinity Regulating Kinase 1 (MARK1), MARK1 (gene 4139) (Q9P0L2 whole entry, looked up): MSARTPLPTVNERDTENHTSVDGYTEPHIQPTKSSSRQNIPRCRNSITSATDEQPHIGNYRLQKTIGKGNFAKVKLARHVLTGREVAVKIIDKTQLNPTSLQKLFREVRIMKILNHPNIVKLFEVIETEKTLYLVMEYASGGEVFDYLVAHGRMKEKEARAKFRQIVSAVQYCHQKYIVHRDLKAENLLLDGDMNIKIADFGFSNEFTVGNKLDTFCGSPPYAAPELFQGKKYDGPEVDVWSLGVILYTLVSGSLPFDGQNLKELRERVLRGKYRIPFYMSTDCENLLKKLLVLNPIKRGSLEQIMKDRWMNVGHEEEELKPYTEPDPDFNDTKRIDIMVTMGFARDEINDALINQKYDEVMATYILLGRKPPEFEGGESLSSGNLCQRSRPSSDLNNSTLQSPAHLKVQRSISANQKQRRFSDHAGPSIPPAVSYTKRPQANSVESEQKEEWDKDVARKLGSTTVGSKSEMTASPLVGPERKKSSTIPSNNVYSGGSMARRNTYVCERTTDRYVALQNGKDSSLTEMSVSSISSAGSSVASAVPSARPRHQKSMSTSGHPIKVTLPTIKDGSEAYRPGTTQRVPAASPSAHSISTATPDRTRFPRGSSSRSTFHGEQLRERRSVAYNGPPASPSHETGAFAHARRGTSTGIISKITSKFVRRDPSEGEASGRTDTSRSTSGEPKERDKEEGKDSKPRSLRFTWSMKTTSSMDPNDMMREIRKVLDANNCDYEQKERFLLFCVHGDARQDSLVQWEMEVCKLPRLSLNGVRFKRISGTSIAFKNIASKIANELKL
Protocol: NVS_ENZ_hMARK1 is a biochemical, single-readout assay that uses extracted gene-proteins in a cell-free assay. Measurements were taken 1 hour after chemical dosing in a 384-well plate.NVS_ENZ_hMARK1 is one of one assay component(s) measured or calculated from the NVS_ENZ_hMARK1 assay. It is designed to make measurements of enzyme activity, a form of enzyme reporter, as detected with fluorescence intensity signals by Fluorescence and electrophoretic mobility shift technology.Data from the assay component NVS_ENZ_hMARK1 was analyzed into 1 assay endpoint. This assay endpoint, NVS_ENZ_hMARK1, was analyzed in the positive analysis fitting direction relative to DMSO as the negative control and baseline of activity. Using a type of enzyme reporter, loss-of-signal activity can be used to understand changes in the enzymatic activity as they relate to the gene MARK1. Furthermore, this assay endpoint can be referred to as a primary readout, because this assay has produced multiple assay endpoints where this one serves a enzymatic activity function. To generalize the intended target to other relatable targets, this assay endpoint is annotated to the kinase intended target family, where the subfamily is serine/threonine kinase.
Binding assays used specific radioligands (tritiated, iodinated) with non-radioactive competitive displacement ligands in agonist or antagonist protocols (as indicated) and various reference compounds and inhibitors to titrate specific binding to receptors and transporters. Most enzyme assays (CYPs, kinases, phosphatases, proteases, HDACs) used recombinant protein and specific substrates (fluorescence mostly, some colorimetric and radioactive) and inhibitors, followed by a biochemical separation of substrate and product. All assays for the biochemical HTS were initially run in duplicate at a single concentration (10 uM for CYP450 assays and 25 uM for all others). Assay-chemical combinations meeting a pre-defined threshold (e.g., 30% inhibition and other criteria defined below) were then run in singleton concentration-response format with maximum concentration of 20 uM for CYPs and 50 uM for all others. Each assay was run with positive and negative controls, and concurrent controls on every plate. The follow-up (secondary) screen tested active chemical-pairs in concentration series, as well as a few additional assays not tested in the primary screen, some selected negative inactives, and several cases re-run in the concentration series for confirmatory purposes.
With O=C(O)C(F)(F)C(F)(F)C(F)(F)C(F)(F)C(F)(F)C(F)(F)C(F)(F)F the outcome was “inactive”. With Nc1c(Cl)cc([N+](=O)[O-])cc1Cl the outcome was “inactive”. In the case of CNC(=S)S, the outcome is reported as “inactive”. With CN(C)[C@@H]1C(=O)C(C(N)=O)=C(O)[C@@]2(O)C(=O)C3=C(O)c4c(O)cccc4[C@@](C)(O)[C@H]3[C@H](O)[C@@H]12 the AC50 was 18 µM (active). In the case of O=S(=O)(O)C(F)(F)C(F)(F)C(F)(F)C(F)(F)C(F)(F)C(F)(F)C(F)(F)C(F)(F)F, the AC50 is reported as 36.8 µM (active). CCOP(=S)(OCC)Oc1nc(Cl)n(C(C)C)n1 was tested, and the outcome was “inactive”. COP(=S)(OC)Oc1nc(Cl)c(Cl)cc1Cl was tested, and the outcome was “inactive”. In the case of COC(=O)c1ccccc1S(=O)(=O)NC(=O)N(C)c1nc(C)nc(OC)n1, the outcome is reported as “inactive”. For CCNC(=O)NC(=O)C(C#N)=NOC, the outcome was “inactive”. CCOP(=O)(OCC)Oc1nc(Cl)c(Cl)cc1Cl was tested, and the outcome was “inactive”. With N#CSCSC#N the outcome was “inactive”. COc1nc(C)nc(NC(=O)NS(=O)(=O)c2ccccc2CCC(F)(F)F)n1 was tested, and the outcome was “inactive”.
